From PubChem BioAssay AID527 (NMMLSC, 2006)
Screen size: about 24,000 compounds; about 65 (0.3%) were called active. The sample holds actives, similar compounds and a random draw of the others, so the mix is not that of the screen.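 How the source made its calls: active means share of bacteria positive for the green fluorescent reporter and its mean brightness both inhibited by 50% or more; inactive means the rest, inconclusive results apart.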

Assay: S. aureus quorum sensing inhibitors, primary screen, RNAIII-GFP reporter, flow cytometry (AID 527);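 further: 0% = AIP-stimulated control and 100% = unstimulated bacteria without AIP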
Details: S. aureus RN6390 RNAIII-GFP reporter, AIP-induced, flow cytometry 3 h, at 2 µM, stronger effect = higher value
[1] = measured here: inhibition of GFP MFI

Structure (SMILES)	inhibition	inhibition [1]
Cc1cc(Nc2cccc(C)c2C)n2ncnc2n1	0% (inactive)	1.4%
O=C(c1ccco1)N1CCN(C(=O)c2ccc(COc3ccc(F)cc3)o2)CC1	2.8% (inactive)	8%
O=C(CSc1nnc(-c2c[nH]c3ccccc23)n1-c1ccc(F)cc1)NCc1ccco1	-0.1% (inactive)	3.9%
Nc1scc(-c2ccncc2)c1Cl	0.4% (inactive)	15.1%
CCN(c1ccc2c(c1)OCO2)S(=O)(=O)c1cc(Br)cc2c1N(C(=O)C1CC1)CC2	-0.3% (inactive)	5.6%
CCCCC(=O)Nc1cc(C)c2c(=O)oc3ccccc3c2n1	43.3% (inactive)	69.9%
CCOc1cc(C(=O)Nc2ncccn2)cc(OCC)c1OCC	-0.2% (inactive)	0.7%
CC1CC(C)CN(CC(=O)Nc2ccc(S(N)(=O)=O)cc2)C1 (centres undefined)	-0.3% (inactive)	-0.4%
CC(C)N1C(=O)C2C(C(=O)NC3CCCCC3)C3C=CC2(O3)C1C(=O)NC1CCCC1 (centres undefined)	-2.6% (inactive)	-16.1%
COc1cccc(N2CCN(C3CC(=O)N(c4ccc(Cl)cc4)C3=O)CC2)c1 (centres undefined)	-2.7% (inactive)	-50.4%
CCOC(=O)Cn1c(=O)oc2cc(S(=O)(=O)N(C)Cc3ccco3)ccc21	-6.4% (inactive)	-10.2%
O=C(CN1C(=O)CCS(=O)(=O)c2ccccc21)NCc1ccc(F)cc1	-1.6% (inactive)	-8.2%
CC(c1ccco1)N(C(=O)c1ccc(S(=O)(=O)N2CCCCC2)cc1)c1ccccn1 (centres undefined)	-0.6% (inactive)	4.5%
Cc1c(NC(=O)C(C)OC(=O)c2cc3c4ccccc4n(C)c3s2)c(=O)n(-c2ccccc2)n1C (centres undefined)	0.6% (inactive)	3.3%
COC(=O)c1ccc(NC(=O)CSc2nnc(Cc3cccn3C)n2-c2ccc(F)cc2)cc1	0.7% (inactive)	2.8%
Cc1ccc(C(c2sc3nc(C)nn3c2O)N2CCN(c3ccc(F)cc3)CC2)cc1 (centres undefined)	1.8% (inactive)	-4.2%
CC(=O)NC(Cc1ccc(F)cc1)C(=O)O (centres undefined)	-5.3% (inactive)	-7.6%
COc1ccc(OC)c(C2N(c3ccccn3)C(=O)C3CCCN32)c1 (centres undefined)	-2.2% (inactive)	-7.1%
CC(C)(C)c1ccc(C(=O)NCCC(=O)NCc2ccco2)cc1	-2.6% (inactive)	1.1%
COc1cc(C(O)c2nc3ccccc3n2C)cc(OC)c1OC (centres undefined)	-4% (inactive)	-99.6%
c1ccc(-c2cn3cccnc3n2)cc1	-2.7% (inactive)	-34.3%

Structure (SMILES)	inhibition	inhibition [1]
COc1ccc(N2CCN(CCNC(=O)c3nnc(Cc4c(F)cccc4Cl)o3)CC2)cc1	-1.4% (inactive)	-14%
Cc1ccc(C)c(N2CCN(C(=O)CCc3nc4ccccc4[nH]3)CC2)c1	5.3% (inactive)	36.1%
CC(=O)c1cc2c(cc1NC(=O)CN1CCCCCC1)OCO2	-3.5% (inactive)	-12.2%
CCOC(=O)N1CCN(C(=O)c2ccc3nc4cc(Cl)ccc4c(=O)n3c2)CC1	0.6% (inactive)	4.6%
CC(C)(C)n1nc2c(c1NC(=O)c1ccc(S(=O)(=O)N3CCCC3)cc1)CS(=O)C2 (centres undefined)	-6.3% (inactive)	-9.9%
CS(=O)(=O)NCc1ccc(C(=O)NCc2ccccc2)cc1	-0.2% (inactive)	-1.2%
CCOc1ccc(NCCC(=O)c2ccc3c(c2)OCO3)cc1	-0.1% (inactive)	10.4%
CC(C)(C)C(=O)CCN1C(=O)C2(OCCO2)c2ccccc21	-2.2% (inactive)	-21.9%
CCCn1c(C(O)c2ccc(OCC)cc2)nc2ccccc21 (centres undefined)	-2.6% (inactive)	-8.7%
CC1CCCCN1S(=O)(=O)c1ccc(C(=O)Nc2nnc(-c3cccs3)o2)cc1 (centres undefined)	65.9% (active)	62.3%
CCOc1ccc(NC(=O)CC2NCCNC2=O)cc1 (centres undefined)	0.5% (inactive)	16.7%
O=C(CSc1nc2ccccc2o1)N1CCN(c2ccc(Cl)cc2)CC1	0.5% (inactive)	5.2%
COC(=O)c1ccc(NC(=O)C(C)N2C(=O)c3ccccc3C2=O)cc1 (centres undefined)	-1.2% (inactive)	-12.9%
COC(=O)CN(c1nc(C)c(Cl)c(OC)n1)S(=O)(=O)c1ccc(C)cc1	-3.6% (inactive)	-2.5%
COc1ccc(-c2noc(COc3ccc(Cl)c(C)c3)n2)cc1	0.3% (inactive)	-1.9%
CCN(CC)C(=O)CCC(=O)Nc1ccc(C(=O)OC)cc1	0.7% (inactive)	0%
Cc1cccc(CC(=O)Nc2c3c(nn2-c2cccc(Cl)c2)CS(=O)C3)c1 (centres undefined)	1.2% (inactive)	3.3%
Cn1c(C(=O)NCCN2CCc3ccccc3C2)cc2c(=O)[nH]c3ccccc3c21	-1.3% (inactive)	-0.4%
CCCCC(CC)C(=O)Nc1ccc(Cl)cn1 (centres undefined)	0.6% (inactive)	18.7%
CCOC(=O)c1cc(NC(=O)SCC(=O)O)c(C)nc1C	-1.6% (inactive)	-14.7%
COc1ccc(C2OC(=O)CC2C(=O)NC(C)C)cc1 (centres undefined)	-1% (inactive)	-15.8%

Structure (SMILES)	inhibition	inhibition [1]
COc1ccc(OC)c(NC(=O)CCN2CCC(C)CC2)c1	-0.7% (inactive)	-21.9%
Cc1cccc(C2c3c(n(C)c(=O)n(C)c3=O)N=C3c4ccccc4C(=O)C32)c1 (centres undefined)	1.5% (inactive)	20.3%
Cc1cccc(N2CCN(C(=O)C3CCN(S(=O)(=O)c4cnc[nH]4)CC3)CC2)c1C	-9.8% (inactive)	-17%
CCN(CC)CCNC(=O)Cn1cnc2sc(C)c(S(=O)(=O)N3CCOCC3)c2c1=O	-4.4% (inactive)	-7.2%
COCCCNC(=O)CSc1nc2ccc(N3CCOCC3)cc2c(=O)n1CCc1ccccc1	10.2% (inactive)	33.4%
COC(=O)c1cc(C(=O)OC)cc(N2C(=O)CC(N3CCN(c4ccccc4)CC3)C2=O)c1 (centres undefined)	5.6% (inactive)	38.5%
CCOc1ccc(-c2cn(S(=O)(=O)c3cccc4nsnc34)nc2N)cc1	2.7% (inactive)	26.8%
COc1c(F)c(F)c(C(=O)O)c(Nc2ccccc2C)c1F	-1.7% (inactive)	-14%
O=C(CN1CCN(C(=O)c2ccco2)CC1)Nc1ccc2c(c1)OCO2	0.1% (inactive)	18.6%
COc1ccccc1-c1cc(C(=O)NCCCn2ccnc2)no1	0.6% (inactive)	11.9%
COc1ccc(CC(=O)Nc2ccc(-c3nnc(-c4ccc(C)cc4)o3)cc2)cc1	7.6% (inactive)	35.1%
Cc1nc(NC(=O)CCC(=O)O)sc1C(=O)N(C)C	-4.1% (inactive)	-15.4%
CC(C)CCNC(=O)CCNS(=O)(=O)c1ccc(Cl)cc1	2.3% (inactive)	8%
C=CCSc1nc2c(c(=O)[nH]1)C(C(C)C)C(C#N)=C(N)O2 (centres undefined)	2.6% (inactive)	27.2%
CCOc1ccccc1-n1c(SCC(=O)NCc2ccco2)nnc1-c1ccncc1	-4.3% (inactive)	-22.1%
COc1cc(C2C(C#N)=C(N)Oc3n[nH]c(-c4ccccn4)c32)cc(OC)c1OC (centres undefined)	-3.4% (inactive)	8.1%
CS(=O)(=O)N(Cc1nc2sc3c(c2c(=O)[nH]1)CCCC3)C1CCCCC1	0.3% (inactive)	-0.2%
COC(=O)Cn1c(=NC(=O)CSCC(=O)Nc2cc(C)on2)sc2ccccc21	0.4% (inactive)	4.6%
CCN(CC)S(=O)(=O)c1ccc2[nH]cc(C(=O)NCCc3ccccc3)c(=O)c2c1	-0.1% (inactive)	-2.7%
CCc1nnc(NC(=O)c2ccc(S(=O)(=O)NC3CCCCC3)cc2)s1	0.3% (inactive)	4.5%
COc1ccc(NC(=O)CCNC(=O)Cn2ccc3ccccc3c2=O)c(OC)c1	-1.1% (inactive)	-13.6%

Structure (SMILES)	inhibition	inhibition [1]
CC(C)OCCCNC(=O)CNC(=O)c1cccs1	-1.5% (inactive)	-15.3%
Cc1nn(-c2ccccc2)c2c1C(=O)NC(=O)C(C)(C)C2	4.5% (inactive)	27.5%
O=C(NC1=NCCS1)[C@H](Cc1ccccc1)N1C(=O)c2ccccc2C1=O	-2% (inactive)	-7.9%
CCOc1ccc(Cn2nnc(C(=O)Nc3ccc(OC)cc3OC)c2N)cc1	-0.3% (inactive)	-4.3%
N#CCCn1cnc2ccccc21	2.1% (inactive)	38.9%
Cc1cccc(C(=O)OCC(=O)Nc2sc3c(c2C#N)CCC3)c1	0% (inactive)	-2%
CCOC(=O)N1CCN(CC(=O)c2c(C)[nH]c3ccccc23)CC1	-0.6% (inactive)	7.3%
O=C(Cn1nc(Cc2cccnc2)c2ccccc2c1=O)NCC1COc2ccccc2O1 (centres undefined)	5.9% (inactive)	12.1%
COc1ccccc1N1CCN(c2nc3ccccc3n3nnnc23)CC1	-2.2% (inactive)	-4.7%
O=C(CN1CCN(S(=O)(=O)c2ccc(F)cc2)CC1)Nc1ccccc1F	11.5% (inactive)	16.5%
O=C(NCc1ccco1)C1CCCN(S(=O)(=O)c2cnc[nH]2)C1 (centres undefined)	3.6% (inactive)	9.1%
CCC(=O)N1CCN=C1SCc1ccc(F)cc1	1.7% (inactive)	7.4%
CCOc1ccc(C2C(C(=O)NC)=C(C)Nc3nc4ccccc4n32)cc1OC (centres undefined)	2.9% (inactive)	6.8%
CCC1=C(C(=O)OC)C(c2cc(OC)ccc2OC)C(C#N)=C(N)O1 (centres undefined)	-0.3% (inactive)	1.1%
Cc1ccc(S(=O)(=O)NCC(=O)N(CC(=O)NC2CCCCC2)Cc2ccco2)cc1	1% (inactive)	1.8%
O=S1(=O)CC(NCc2ccccc2)C(Nc2ccc(Cl)cc2)C1 (centres undefined)	-7% (inactive)	-45.9%
CC(=O)Oc1cc2c(C(=O)NCCN3CCOCC3)c(C)oc2c2ccccc12	-5.9% (inactive)	-9.9%
CC1CCN(c2oc(-c3ccccc3F)nc2C#N)CC1	0.5% (inactive)	3.2%
Cc1nc2ccc(S(=O)(=O)NCC(=O)NCCN3CCCCC3C)cc2s1 (centres undefined)	-2.2% (inactive)	-14.7%
